Data reported in ChEMBL document CHEMBL1961873, “Compounds: GSK PKIS; Assays: Nanosyn kinase panel” (2012).

What was measured:
[1] = biological target: Protein kinase C gamma type (Homo sapiens) (UniProt P05129); details: at 1 µM;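 note: each value is an averaged percent inhibition of the enzyme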
[2] = biological target: T1, Protein kinase C iota type (Homo sapiens) (UniProt P41743); details: at 0.1 µM
T1 sequence (whole entry): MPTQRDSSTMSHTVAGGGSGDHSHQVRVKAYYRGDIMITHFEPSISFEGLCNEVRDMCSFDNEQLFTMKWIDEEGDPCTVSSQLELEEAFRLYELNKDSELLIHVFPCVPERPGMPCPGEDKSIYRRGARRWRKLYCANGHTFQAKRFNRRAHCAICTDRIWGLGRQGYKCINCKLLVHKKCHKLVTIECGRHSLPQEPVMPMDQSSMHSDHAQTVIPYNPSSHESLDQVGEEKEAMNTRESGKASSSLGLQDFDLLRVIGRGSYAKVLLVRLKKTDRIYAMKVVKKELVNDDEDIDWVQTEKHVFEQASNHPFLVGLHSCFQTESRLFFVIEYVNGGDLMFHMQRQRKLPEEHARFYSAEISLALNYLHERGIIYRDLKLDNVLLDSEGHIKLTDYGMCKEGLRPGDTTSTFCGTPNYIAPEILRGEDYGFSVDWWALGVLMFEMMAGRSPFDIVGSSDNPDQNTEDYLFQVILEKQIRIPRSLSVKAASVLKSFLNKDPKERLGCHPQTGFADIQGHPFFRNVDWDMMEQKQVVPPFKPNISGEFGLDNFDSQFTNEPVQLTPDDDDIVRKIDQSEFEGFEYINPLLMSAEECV

[3] = biological target: T1, Protein kinase C iota type (Homo sapiens); details: at 1 µM
[4] = biological target: Protein kinase C theta type (Homo sapiens) (UniProt Q04759); details: at 0.1 µM
[5] = biological target: Protein kinase C theta type (Homo sapiens) (UniProt Q04759); details: at 1 µM
[6] = biological target: Protein kinase C beta type (Homo sapiens) (UniProt P05771); details: at 0.1 µM
[7] = biological target: Protein kinase C beta type (Homo sapiens) (UniProt P05771); details: at 1 µM
[8] = biological target: T2, Serine/threonine-protein kinase D1 (Homo sapiens) (UniProt Q15139); details: at 0.1 µM
T2 sequence (whole entry): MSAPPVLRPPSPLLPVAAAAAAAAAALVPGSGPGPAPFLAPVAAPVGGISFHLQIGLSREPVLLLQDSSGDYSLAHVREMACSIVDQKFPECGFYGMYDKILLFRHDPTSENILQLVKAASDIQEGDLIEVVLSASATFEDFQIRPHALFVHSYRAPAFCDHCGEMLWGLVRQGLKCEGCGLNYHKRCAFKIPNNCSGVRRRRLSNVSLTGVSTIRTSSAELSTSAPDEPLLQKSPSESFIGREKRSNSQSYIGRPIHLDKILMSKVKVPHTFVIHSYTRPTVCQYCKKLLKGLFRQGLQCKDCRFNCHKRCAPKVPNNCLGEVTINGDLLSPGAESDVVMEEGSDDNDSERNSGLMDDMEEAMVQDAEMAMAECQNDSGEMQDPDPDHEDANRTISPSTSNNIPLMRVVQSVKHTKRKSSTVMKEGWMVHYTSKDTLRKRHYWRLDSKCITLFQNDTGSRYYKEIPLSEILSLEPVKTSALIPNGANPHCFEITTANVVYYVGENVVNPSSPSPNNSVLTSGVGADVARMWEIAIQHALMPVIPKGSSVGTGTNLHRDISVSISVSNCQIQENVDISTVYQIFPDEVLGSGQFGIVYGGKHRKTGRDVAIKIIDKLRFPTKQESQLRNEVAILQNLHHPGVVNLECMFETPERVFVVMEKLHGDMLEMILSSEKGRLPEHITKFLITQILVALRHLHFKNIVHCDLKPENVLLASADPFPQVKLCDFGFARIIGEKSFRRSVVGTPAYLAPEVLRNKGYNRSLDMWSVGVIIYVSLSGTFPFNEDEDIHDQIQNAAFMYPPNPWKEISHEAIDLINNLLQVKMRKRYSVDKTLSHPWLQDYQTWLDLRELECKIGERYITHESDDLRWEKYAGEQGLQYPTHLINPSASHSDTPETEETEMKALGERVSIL

[9] = biological target: T2, Serine/threonine-protein kinase D1 (Homo sapiens); details: at 1 µM
[10] = biological target: T3, Serine/threonine-protein kinase D2 (Homo sapiens) (UniProt Q9BZL6); details: at 0.1 µM
T3 sequence (whole entry): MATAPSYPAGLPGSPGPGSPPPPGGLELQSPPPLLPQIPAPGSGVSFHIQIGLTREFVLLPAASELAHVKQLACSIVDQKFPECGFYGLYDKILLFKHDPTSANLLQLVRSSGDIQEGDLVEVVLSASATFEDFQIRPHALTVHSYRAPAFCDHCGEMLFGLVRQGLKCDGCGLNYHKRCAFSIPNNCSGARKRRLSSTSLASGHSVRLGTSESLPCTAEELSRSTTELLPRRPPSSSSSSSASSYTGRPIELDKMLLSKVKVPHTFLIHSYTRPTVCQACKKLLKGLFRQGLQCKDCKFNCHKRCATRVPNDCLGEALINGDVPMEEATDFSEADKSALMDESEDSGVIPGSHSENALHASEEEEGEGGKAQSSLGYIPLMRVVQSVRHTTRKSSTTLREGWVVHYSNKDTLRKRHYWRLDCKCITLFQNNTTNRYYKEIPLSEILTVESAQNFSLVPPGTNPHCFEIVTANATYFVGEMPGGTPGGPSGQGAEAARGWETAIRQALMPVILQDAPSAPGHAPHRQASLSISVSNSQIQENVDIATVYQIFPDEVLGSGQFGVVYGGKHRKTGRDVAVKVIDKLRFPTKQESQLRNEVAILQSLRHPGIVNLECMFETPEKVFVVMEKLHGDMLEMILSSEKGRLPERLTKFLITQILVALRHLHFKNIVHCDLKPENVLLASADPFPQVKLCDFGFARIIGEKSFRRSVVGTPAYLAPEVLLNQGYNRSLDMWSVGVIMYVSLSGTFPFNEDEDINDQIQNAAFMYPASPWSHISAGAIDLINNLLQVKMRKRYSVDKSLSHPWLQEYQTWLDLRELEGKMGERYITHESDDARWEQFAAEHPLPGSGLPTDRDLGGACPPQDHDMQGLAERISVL

[11] = biological target: T3, Serine/threonine-protein kinase D2 (Homo sapiens); details: at 1 µM
[12] = biological target: T4, Serine/threonine-protein kinase D3 (Homo sapiens) (UniProt O94806); details: at 0.1 µM
T4 sequence (whole entry): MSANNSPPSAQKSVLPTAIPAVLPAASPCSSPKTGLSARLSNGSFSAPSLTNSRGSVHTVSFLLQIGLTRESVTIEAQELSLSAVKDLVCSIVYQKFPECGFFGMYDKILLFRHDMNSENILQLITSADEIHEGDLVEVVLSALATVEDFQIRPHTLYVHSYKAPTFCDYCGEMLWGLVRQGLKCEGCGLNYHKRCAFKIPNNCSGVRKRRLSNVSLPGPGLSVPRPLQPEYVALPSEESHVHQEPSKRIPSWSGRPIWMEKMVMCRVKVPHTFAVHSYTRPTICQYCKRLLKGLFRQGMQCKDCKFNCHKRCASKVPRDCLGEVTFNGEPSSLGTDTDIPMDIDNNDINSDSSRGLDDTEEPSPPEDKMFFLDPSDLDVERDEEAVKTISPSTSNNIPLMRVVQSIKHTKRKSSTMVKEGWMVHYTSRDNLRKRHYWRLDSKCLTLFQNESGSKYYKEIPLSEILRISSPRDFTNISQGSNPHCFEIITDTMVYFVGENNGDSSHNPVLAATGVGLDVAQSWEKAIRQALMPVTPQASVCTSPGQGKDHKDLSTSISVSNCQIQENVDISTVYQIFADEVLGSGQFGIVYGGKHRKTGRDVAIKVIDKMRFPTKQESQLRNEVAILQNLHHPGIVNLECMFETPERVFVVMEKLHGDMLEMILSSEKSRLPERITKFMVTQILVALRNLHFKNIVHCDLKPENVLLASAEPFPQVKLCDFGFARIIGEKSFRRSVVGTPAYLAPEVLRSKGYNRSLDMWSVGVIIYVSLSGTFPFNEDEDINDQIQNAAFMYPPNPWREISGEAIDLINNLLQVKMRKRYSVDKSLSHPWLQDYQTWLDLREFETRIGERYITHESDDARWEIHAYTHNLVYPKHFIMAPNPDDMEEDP

[13] = biological target: T4, Serine/threonine-protein kinase D3 (Homo sapiens); details: at 1 µM
[14] = biological target: T5, cGMP-dependent protein kinase 1 (Homo sapiens) (UniProt Q13976); details: at 0.1 µM
T5 sequence (whole entry): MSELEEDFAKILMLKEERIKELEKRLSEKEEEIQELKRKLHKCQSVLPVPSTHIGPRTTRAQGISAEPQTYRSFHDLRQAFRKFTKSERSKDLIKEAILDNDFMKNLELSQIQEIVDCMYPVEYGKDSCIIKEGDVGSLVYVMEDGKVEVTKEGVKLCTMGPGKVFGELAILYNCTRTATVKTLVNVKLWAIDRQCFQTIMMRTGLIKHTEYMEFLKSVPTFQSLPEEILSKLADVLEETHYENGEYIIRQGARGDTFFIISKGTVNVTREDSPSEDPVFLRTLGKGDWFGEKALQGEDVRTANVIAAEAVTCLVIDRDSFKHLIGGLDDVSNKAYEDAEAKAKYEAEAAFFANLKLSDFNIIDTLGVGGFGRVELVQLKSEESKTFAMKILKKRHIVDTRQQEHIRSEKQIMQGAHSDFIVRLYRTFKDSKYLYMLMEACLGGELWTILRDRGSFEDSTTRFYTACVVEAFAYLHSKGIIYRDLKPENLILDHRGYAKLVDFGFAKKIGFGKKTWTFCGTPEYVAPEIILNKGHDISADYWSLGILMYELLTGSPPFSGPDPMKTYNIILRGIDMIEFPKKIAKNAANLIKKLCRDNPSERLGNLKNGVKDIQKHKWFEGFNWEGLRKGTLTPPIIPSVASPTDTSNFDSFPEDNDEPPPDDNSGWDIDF

[15] = biological target: T5, cGMP-dependent protein kinase 1 (Homo sapiens); details: at 1 µM
[16] = biological target: T6, cGMP-dependent protein kinase 2 (Homo sapiens) (UniProt Q13237); details: at 0.1 µM
T6 sequence (whole entry): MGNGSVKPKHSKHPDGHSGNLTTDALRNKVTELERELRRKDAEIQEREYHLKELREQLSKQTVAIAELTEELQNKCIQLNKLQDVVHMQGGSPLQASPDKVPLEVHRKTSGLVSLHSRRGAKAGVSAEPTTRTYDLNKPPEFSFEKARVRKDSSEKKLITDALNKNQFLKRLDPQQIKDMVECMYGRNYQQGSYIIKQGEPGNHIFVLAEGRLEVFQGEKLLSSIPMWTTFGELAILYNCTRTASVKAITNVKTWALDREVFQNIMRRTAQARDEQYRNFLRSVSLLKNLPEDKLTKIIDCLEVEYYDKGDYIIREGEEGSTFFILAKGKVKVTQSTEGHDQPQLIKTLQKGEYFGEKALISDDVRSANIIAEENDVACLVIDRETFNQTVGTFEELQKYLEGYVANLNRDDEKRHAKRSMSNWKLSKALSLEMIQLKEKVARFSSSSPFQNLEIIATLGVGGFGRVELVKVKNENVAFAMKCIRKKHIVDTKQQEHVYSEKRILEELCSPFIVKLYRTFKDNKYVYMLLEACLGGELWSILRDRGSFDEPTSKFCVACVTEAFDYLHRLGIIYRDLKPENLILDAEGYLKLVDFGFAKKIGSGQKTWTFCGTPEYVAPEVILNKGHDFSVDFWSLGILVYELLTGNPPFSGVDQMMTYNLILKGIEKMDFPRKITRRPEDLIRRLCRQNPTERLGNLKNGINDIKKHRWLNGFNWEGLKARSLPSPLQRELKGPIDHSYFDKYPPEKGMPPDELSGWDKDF

[17] = biological target: T6, cGMP-dependent protein kinase 2 (Homo sapiens); details: at 1 µM
[18] = biological target: T7, cAMP-dependent protein kinase catalytic subunit PRKX (Homo sapiens) (UniProt P51817); details: at 0.1 µM
T7 sequence (whole entry): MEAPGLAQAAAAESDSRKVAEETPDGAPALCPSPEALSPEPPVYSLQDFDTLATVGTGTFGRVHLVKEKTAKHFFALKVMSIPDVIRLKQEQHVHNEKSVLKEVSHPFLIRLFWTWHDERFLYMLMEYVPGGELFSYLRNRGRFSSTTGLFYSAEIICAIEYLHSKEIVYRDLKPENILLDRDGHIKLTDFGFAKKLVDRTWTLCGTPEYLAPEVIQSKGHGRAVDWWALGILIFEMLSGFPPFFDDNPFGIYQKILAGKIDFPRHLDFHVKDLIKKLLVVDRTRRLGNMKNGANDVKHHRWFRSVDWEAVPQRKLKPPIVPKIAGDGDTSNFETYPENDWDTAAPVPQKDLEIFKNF

[19] = biological target: T7, cAMP-dependent protein kinase catalytic subunit PRKX (Homo sapiens); details: at 1 µM
[20] = biological target: Rho-associated protein kinase 1 (Homo sapiens) (UniProt Q13464); details: at 0.1 µM;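 note: values are mean percent inhibition of ROCK1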
Chain of Rho-associated protein kinase 1 (Homo sapiens) (Q13464 2-1354 limits assumed): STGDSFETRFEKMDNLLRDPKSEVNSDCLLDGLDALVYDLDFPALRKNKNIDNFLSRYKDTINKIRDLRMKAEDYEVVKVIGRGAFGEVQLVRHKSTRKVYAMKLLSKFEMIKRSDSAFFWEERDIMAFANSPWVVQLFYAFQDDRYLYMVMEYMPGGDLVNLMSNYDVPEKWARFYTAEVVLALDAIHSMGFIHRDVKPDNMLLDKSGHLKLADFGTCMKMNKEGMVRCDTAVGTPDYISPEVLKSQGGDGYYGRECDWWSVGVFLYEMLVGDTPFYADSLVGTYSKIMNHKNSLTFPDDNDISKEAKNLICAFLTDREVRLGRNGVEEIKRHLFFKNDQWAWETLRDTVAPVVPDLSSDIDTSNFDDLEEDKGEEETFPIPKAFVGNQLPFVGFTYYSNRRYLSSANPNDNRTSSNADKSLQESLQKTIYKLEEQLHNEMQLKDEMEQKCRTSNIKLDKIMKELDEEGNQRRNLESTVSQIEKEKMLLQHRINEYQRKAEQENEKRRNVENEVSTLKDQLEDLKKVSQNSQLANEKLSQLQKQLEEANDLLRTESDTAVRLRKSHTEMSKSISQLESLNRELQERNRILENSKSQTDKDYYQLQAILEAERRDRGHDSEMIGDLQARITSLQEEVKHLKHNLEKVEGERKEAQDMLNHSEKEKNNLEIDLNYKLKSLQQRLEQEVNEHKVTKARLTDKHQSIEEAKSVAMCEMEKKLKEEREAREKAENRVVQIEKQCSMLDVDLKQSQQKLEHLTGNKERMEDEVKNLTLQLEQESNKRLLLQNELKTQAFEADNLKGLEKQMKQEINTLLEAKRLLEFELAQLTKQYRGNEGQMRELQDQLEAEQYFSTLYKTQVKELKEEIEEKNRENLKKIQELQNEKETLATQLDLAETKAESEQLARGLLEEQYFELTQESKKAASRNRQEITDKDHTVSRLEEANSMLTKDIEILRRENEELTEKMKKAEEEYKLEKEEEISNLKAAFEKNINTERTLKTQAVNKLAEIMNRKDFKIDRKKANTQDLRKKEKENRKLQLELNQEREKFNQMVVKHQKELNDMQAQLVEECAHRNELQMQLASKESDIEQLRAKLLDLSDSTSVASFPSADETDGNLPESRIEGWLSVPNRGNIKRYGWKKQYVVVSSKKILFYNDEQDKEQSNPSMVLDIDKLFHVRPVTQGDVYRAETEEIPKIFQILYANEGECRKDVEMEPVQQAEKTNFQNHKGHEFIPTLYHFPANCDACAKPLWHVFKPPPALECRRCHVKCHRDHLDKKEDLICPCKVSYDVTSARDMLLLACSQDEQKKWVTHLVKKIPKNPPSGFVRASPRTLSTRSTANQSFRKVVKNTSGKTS

Chain of Protein kinase C theta type (Homo sapiens) (Q04759 whole entry, looked up): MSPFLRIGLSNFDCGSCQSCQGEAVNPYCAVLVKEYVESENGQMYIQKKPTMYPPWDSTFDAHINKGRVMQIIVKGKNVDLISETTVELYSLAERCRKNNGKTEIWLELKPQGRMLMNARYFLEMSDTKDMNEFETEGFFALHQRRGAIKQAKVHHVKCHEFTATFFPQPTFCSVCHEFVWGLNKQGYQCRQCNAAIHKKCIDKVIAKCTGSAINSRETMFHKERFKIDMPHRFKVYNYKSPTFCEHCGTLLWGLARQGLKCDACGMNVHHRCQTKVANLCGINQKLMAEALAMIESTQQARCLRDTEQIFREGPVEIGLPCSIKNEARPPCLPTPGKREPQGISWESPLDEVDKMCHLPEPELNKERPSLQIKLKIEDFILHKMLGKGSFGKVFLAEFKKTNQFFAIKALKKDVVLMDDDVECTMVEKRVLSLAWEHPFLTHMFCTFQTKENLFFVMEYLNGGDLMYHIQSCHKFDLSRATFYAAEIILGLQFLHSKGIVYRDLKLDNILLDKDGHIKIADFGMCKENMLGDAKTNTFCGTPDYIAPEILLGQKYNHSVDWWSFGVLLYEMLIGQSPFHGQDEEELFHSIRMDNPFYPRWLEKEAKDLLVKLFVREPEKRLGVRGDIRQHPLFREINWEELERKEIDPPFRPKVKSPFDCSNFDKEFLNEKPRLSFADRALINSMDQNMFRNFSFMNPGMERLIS
Chain of Protein kinase C beta type (Homo sapiens) (P05771 2-671 limits assumed): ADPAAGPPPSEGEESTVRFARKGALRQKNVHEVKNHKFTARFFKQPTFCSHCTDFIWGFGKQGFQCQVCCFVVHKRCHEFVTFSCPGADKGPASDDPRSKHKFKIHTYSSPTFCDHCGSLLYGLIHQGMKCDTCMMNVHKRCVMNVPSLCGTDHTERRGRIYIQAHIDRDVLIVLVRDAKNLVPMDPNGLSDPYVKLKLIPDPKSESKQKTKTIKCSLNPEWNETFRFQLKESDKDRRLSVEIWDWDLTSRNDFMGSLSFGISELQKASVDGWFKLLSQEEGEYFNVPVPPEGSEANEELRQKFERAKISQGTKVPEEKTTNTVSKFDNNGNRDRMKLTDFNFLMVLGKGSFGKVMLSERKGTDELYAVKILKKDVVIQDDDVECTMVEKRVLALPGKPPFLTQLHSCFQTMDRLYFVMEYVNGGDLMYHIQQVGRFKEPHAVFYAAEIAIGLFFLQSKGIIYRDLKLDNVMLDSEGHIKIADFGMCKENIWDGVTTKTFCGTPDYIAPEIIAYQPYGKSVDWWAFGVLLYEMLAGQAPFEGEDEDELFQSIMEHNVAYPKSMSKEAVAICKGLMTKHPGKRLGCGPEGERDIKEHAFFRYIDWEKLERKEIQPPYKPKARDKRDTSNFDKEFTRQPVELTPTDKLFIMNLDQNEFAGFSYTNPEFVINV

SMILES	inhibition [1] [%]	inhibition [2] [%]	inhibition [3] [%]	inhibition [4] [%]	inhibition [5] [%]	inhibition [6] [%]	inhibition [7] [%]	inhibition [8] [%]	inhibition [9] [%]	inhibition [10] [%]	inhibition [11] [%]	inhibition [12] [%]	inhibition [13] [%]	inhibition [14] [%]	inhibition [15] [%]	inhibition [16] [%]	inhibition [17] [%]	inhibition [18] [%]	inhibition [19] [%]	inhibition [20] [%]
C[C@@H](Oc1cc(-n2cnc3ccc(OC4CCN(C)CC4)cc32)sc1C(N)=O)c1ccccc1Cl	4.97	1.12	2.89	3.08	9.67	1.56	8.48	0.52	3.79	0.7	1.06	0.8	3.55	3.98	4.08	1.43	4.43	2.2	-1.84	1.76
O=C1NC(=O)C(c2cccc(Cl)c2)=C1Nc1ccc(Cl)c(C(=O)O)c1	4.28	0.11	0.87	1.72	3.51	1	1.2	2.5	3.42	3.1	3.62	2.22	2.81	1.11	2	-0.19	1.58	2.51	2.74	-0.01
COc1cc2ncn(-c3cc(OCc4ccccc4C(F)(F)F)c(C(C)=O)s3)c2cc1OC	0.33	0.95	1.41	1.39	0.74	0.72	0.23	3.39	5.09	2.5	2.55	2.93	3.23	1.35	0.72	0.9	0	0.6	0.44	0.94
Cc1nnc(-c2ccc(C)c(-c3ccc(C(=O)NCc4ccc(Cl)cc4)cc3)c2)o1	3.88	2.2	0.35	1.83	3.97	1.36	3.21	1	0.36	0.28	-0.8	2.09	-0.1	2.07	5.32	3.25	3.86	2.66	5.13	1.51
